Records with an inconclusive call do not appear. A call without a number means that no potency is given here. Activity calls are given as the source filed them. Unless noted, the call rests on the fitted dose curve; in most records, active means well fitted curve in the direction sought with a large enough effect in the repeat runs; inconclusive means weak or mixed curves; inactive means no such curve, though single readings can be large; an effect the other way counts as inactive or inconclusive.
Assays:
[1] = qHTS assay to identify small molecule agonists of the hypoxia (HIF-1) signaling pathway (AID 1224846; active means well fitted activation curve with a large enough effect in the signal ratio in the repeat runs, not every such curve was filed as active; the % refers to the signal ratio); conditions: HRE-bla ME-180 cells, beta-lactamase ratio, 17 h; series mostly up to 76.8 µM
Summary of the method: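 HRE-bla ME-180 cells (beta-lactamase reporter under hypoxia response element) were plated at 2,000 cells/well in medium with 0.5% dialyzed FBS, rested 5 hrs, then given compounds in DMSO for 17 hrs at 37C, 5% CO2. Reporter induction was read with CCF4-AM FRET substrate.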

[2] = qHTS assay to identify small molecule agonists of H2AX - cell viability counter screen (AID 1224847; calls by dose curve;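 further: wild-type CHO-K1 cells; top concentration of the series differs between compounds; nearly all actives have a fitted effect of over 30% in size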); conditions: CHO-K1 viability, CellTiter-Glo luminescence, 3 h; series mostly up to 154 µM
Summary of the method: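 For this counter screen, overnight-attached CHO-K1 cells received test compounds (15 concentrations, 0.76% DMSO final); 3 hr later at 37C, CellTiter-Glo reagent was added and luminescence recorded after 30 min at room temperature.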

[3] = qHTS RealTime-Glo MT Cell Viability Assay in HepG2 cells - 24 hour (AID 1224867); conditions: RealTime-Glo luminescence; series mostly up to 76.8 µM; further: nearly all actives have a fitted effect of over 50% in size
Summary of the method: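 Luminescence read-out: viable HepG2 cells reduce a prosubstrate to a NanoLuc substrate, giving a signal proportional to live cell number. Reads taken at 0, 8, 16, 24, 32 and 40 h of compound exposure at 37 C.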

[4] = qHTS RealTime-Glo MT Cell Viability Assay in HEK293 cells - 32 hour (AID 1224868); conditions: RealTime-Glo luminescence; series mostly up to 76.8 µM; further: top concentration of the series differs between compounds; nearly all actives have a fitted effect of over 50% in size
Summary of the method: (§1)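 Nonlytic real-time viability readout: viable cells convert prosubstrate to NanoLuc substrate, giving luminescence proportional to live cell number. HEK293, 600 cells/well, compound added after 5 h, continuous culture at 37 C.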

[5] = A CellTox Green Cytotoxicity Assay to monitor cytotoxicity in HEK293 cells - 0 hour (AID 1224869); conditions: CellTox Green fluorescence; series mostly up to 76.8 µM; further: nearly all actives have a fitted effect of over 50% in size
Summary of the method: (§2)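 HEK293 cells premixed with CellTox Green dye were seeded at 600 cells/well and left 5 h at 37 C/5% CO2 before pin transfer of 23 nL compound in DMSO. Fluorescence from dye bound to dead-cell DNA was read during 40 h treatment.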

[6] = qHTS RealTime-Glo MT Cell Viability Assay in HepG2 cells - 40 hour (AID 1224870); conditions: RealTime-Glo luminescence; series mostly up to 76.8 µM; further: nearly all actives have a fitted effect of over 50% in size; further: potency means the concentration at half of the fitted maximal effect
Summary of the method: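 Real-time viability: cells seeded at 600 per well together with NanoLuc and cell-permeant prosubstrate, compounds added after 5 h incubation. Luminescence tracked at 0, 8, 16, 24, 32 and 40 h of exposure.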

[7] = A CellTox Green Cytotoxicity Assay to monitor cytotoxicity in HEK293 cells - 40 hour (AID 1224871); conditions: CellTox Green fluorescence; series mostly up to 76.8 µM; further: nearly all actives have a fitted effect of over 45% in size; further: potency means the concentration at half of the fitted maximal effect
Summary of the method: as §2

[8] = qHTS RealTime-Glo MT Cell Viability Assay in HEK293 cells - 16 hour (AID 1224872); conditions: RealTime-Glo luminescence; series mostly up to 76.8 µM
Summary of the method: as §1

[9] = qHTS assay to identify small molecule antagonists of the estrogen related receptor (ERR) signaling pathway from Tox21 library (AID 1224848); conditions: ERR reporter cell line, luciferase antagonist mode, 18 h; series mostly up to 92.4 µM; further: nearly all actives have a fitted effect of over 50% in size
Summary of the method: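 Antagonist-mode screen of the Tox21 10K library in an NTP-provided ERR reporter cell line; 18 h compound exposure at 37 C, luminescence measured with ONE-Glo.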

[10] = qHTS assay to identify small molecule agonists of the estrogen related receptor (ERR) signaling pathway from Tox21 library (AID 1224849; calls by dose curve; further: nearly all actives have a fitted effect of over 15% in size); conditions: ERR reporter cell line, ONE-Glo luciferase, 18 h; series mostly up to 92.4 µM
Summary of the method: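 ERR reporter cell line (NTP) seeded, rested 6 h at 37 C/5% CO2, then pinned with Tox21 compounds in DMSO. After 18 h at 37 C, ONE-Glo luciferase luminescence was read following 30 min at room temperature.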

SMILES | outcome [1] | outcome [2] | outcome [3] | Potency [4] | outcome [5] | Potency [6] | Potency [7] | Potency [8] | Potency [9] | outcome [10]
CC(=O)NC(=O)c1ccccc1O | inactive | inactive | inactive | inactive | inactive | inactive | inactive | inactive | – | –
CCOC(=O)c1ccccc1 | inactive | inactive | – | inactive | inactive | inactive | inactive | inactive | inactive | inactive
CC(=O)c1cnccn1 | inactive | inactive | inactive | inactive | inactive | inactive | 16.2 µM (active) | inactive | – | –
CC(=O)c1ccc2ccccc2c1 | inactive | inactive | inactive | inactive | inactive | inactive | inactive | inactive | – | –
CCCC(C)C(=O)OCC (stereo not drawn) | inactive | inactive | – | inactive | – | inactive | inactive | inactive | inactive | inactive
C[N+](C)(CCOc1ccccc1)Cc1cccs1 | inactive | inactive | inactive | inactive | – | 23.9 µM (active) | inactive | inactive | inactive | –
O=C1CCCCCCCCCCCCCCO1 | inactive | inactive | inactive | inactive | inactive | inactive | inactive | inactive | – | –
CC(C)CCCO | inactive | inactive | inactive | inactive | inactive | inactive | inactive | inactive | – | –
CC(CC=O)CC(C)(C)C (stereo not drawn) | inactive | inactive | inactive | inactive | inactive | inactive | inactive | inactive | – | –
CN1C(C)(C)CC(O)CC1(C)C | inactive | inactive | inactive | inactive | inactive | inactive | inactive | inactive | – | –
CNC(=O)Nc1ccc(Cl)c(Cl)c1 | inactive | inactive | inactive | inactive | inactive | inactive | inactive | inactive | – | –
CCCCCCCCCCCCCCCCCCO | inactive | inactive | inactive | inactive | inactive | inactive | inactive | inactive | – | –
C=COC(=O)C(C)(CC)CCC(C)C (stereo not drawn) | inactive | inactive | inactive | inactive | inactive | inactive | inactive | inactive | – | –
O=S(=O)(O)c1cccc2c(S(=O)(=O)O)cccc12 | inactive | inactive | inactive | – | – | inactive | inactive | – | inactive | inactive
CC(C)(C#N)Nc1nc(Cl)nc(NC2CC2)n1 | inactive | inactive | inactive | inactive | inactive | inactive | inactive | inactive | – | –
CC1=NN(c2cccc(S(=O)(=O)O)c2)C(=O)C1 | inactive | inactive | – | inactive | – | inactive | inactive | inactive | inactive | inactive
Cc1nc(C2CCCCC2)c(-c2ccc(S(N)(=O)=O)c(F)c2)o1 | inactive | inactive | – | – | inactive | inactive | inactive | – | inactive | inactive
O=C(O)CNC(=O)c1ccc(CO)o1 | inactive | inactive | inactive | inactive | inactive | inactive | inactive | inactive | – | –
COc1ccccc1OCC1CNC(=O)O1 (stereo not drawn) | inactive | inactive | – | inactive | inactive | inactive | inactive | inactive | inactive | inactive
CC(C)COC(=O)c1ccc(N)cc1 | inactive | inactive | inactive | inactive | – | inactive | inactive | inactive | inactive | –
CC(C)C1CCC(O)CC1 (stereo not drawn) | inactive | inactive | inactive | inactive | inactive | inactive | inactive | inactive | – | –
COCCOCC(OC)OC | inactive | inactive | – | inactive | inactive | inactive | inactive | inactive | inactive | inactive
COc1ccc2cc1Oc1cc3c(cc1OC)CC[N+](C)(C)[C@H]3Cc1ccc(cc1)Oc1c(OC)c(OC)cc3c1[C@@H](C2)[N+](C)(C)CC3 | inactive | inactive | – | inactive | inactive | 16.9 µM (active) | inactive | inactive | inactive | inactive
CC1(C)[C@@H]2CC[C@@]1(C)[C@H](O)C2 | inactive | inactive | inactive | inactive | inactive | inactive | inactive | inactive | – | –
O=[N+]([O-])c1cncn1CCN1CCOCC1 | inactive | inactive | inactive | inactive | inactive | inactive | inactive | inactive | – | –
CC(C)=CCC/C(C)=C/C#N | inactive | inactive | inactive | inactive | inactive | inactive | inactive | inactive | – | –
CC1(C)OC[C@@H](COC(=O)CCc2ccc(OC[C@@H](O)CNCCNC(=O)N3CCOCC3)cc2)O1 | inactive | inactive | – | inactive | inactive | inactive | inactive | inactive | inactive | inactive

SMILES | outcome [1] | outcome [2] | outcome [3] | Potency [4] | outcome [5] | Potency [6] | Potency [7] | Potency [8] | Potency [9] | outcome [10]
CC(C)(CCC(=O)O)C(=O)O | inactive | inactive | inactive | inactive | inactive | inactive | inactive | inactive | – | –
CN(C)CCN(C)CCN(C)C | inactive | inactive | inactive | inactive | inactive | inactive | inactive | inactive | – | –
c1coc(CNc2ncnc3nc[nH]c23)c1 | inactive | inactive | inactive | inactive | inactive | inactive | inactive | inactive | – | –
CN1CCC(=C2c3ccccc3CCc3cccnc32)CC1 | inactive | inactive | inactive | inactive | inactive | inactive | inactive | inactive | – | –
CC(=O)c1ccccc1[N+](=O)[O-] | inactive | inactive | – | inactive | – | inactive | inactive | inactive | inactive | inactive
CCN(C=O)CC | inactive | inactive | inactive | inactive | inactive | inactive | inactive | inactive | – | –
CC(C#N)(CCC(=O)O)N=NC(C)(C#N)CCC(=O)O (stereo not drawn) | inactive | inactive | inactive | inactive | – | inactive | inactive | inactive | inactive | inactive
CCC(C)(CCCC(C)C)OC(C)=O (stereo not drawn) | inactive | inactive | inactive | inactive | inactive | inactive | inactive | inactive | – | –
CC1=C(C/C=C(\C)CCC[C@H](C)CCC[C@H](C)CCCC(C)C)C(=O)c2ccccc2C1=O | inactive | inactive | inactive | – | inactive | inactive | inactive | – | inactive | inactive
CCN(CC#N)c1cccc(C)c1 | inactive | inactive | inactive | inactive | inactive | inactive | inactive | inactive | – | –
CC(=O)N1C[C@H](O)C[C@H]1C(=O)O | inactive | inactive | inactive | inactive | inactive | inactive | inactive | inactive | – | –
O=C(O)CNC(=O)c1ccccc1 | inactive | inactive | inactive | inactive | inactive | inactive | inactive | inactive | – | –
CC(=O)C1CCCCC1=O (stereo not drawn) | inactive | inactive | inactive | inactive | – | inactive | inactive | inactive | – | –
CCCCCCCC1CCCC1=O (stereo not drawn) | inactive | inactive | inactive | inactive | inactive | inactive | inactive | inactive | – | –
CCOC(=O)C1=NOC(c2ccccc2)(c2ccccc2)C1 | inactive | inactive | inactive | inactive | inactive | inactive | inactive | inactive | – | –
Cc1nc2ccc(CN(C)c3ccc(C(=O)N[C@@H](CCC(=O)O)C(=O)O)s3)cc2c(=O)[nH]1 | inactive | inactive | inactive | inactive | inactive | inactive | inactive | inactive | – | –
C=C[Si](OC(C)=O)(OC(C)=O)OC(C)=O | inactive | inactive | inactive | inactive | inactive | inactive | inactive | inactive | – | –
CC1CCC(CO)CC1 (stereo not drawn) | inactive | inactive | inactive | inactive | inactive | inactive | inactive | inactive | – | –
Cc1coc2ccccc2c1=O | inactive | inactive | inactive | inactive | inactive | inactive | inactive | inactive | – | –
O=[N+]([O-])c1ccc(/C=N\O)o1 | inactive | inactive | inactive | inactive | inactive | inactive | inactive | inactive | – | –
CC(=O)N[C@H]1[C@H]([C@H](O)[C@H](O)CO)OC(C(=O)O)=C[C@@H]1N=C(N)N | inactive | inactive | inactive | inactive | – | inactive | inactive | inactive | – | –
Cc1ncc([C@@H](CCCCCCc2ccc3c(n2)NCCC3)CC(=O)O)cn1 | inactive | inactive | inactive | inactive | inactive | inactive | inactive | inactive | – | –
c1ccc(Cc2ccccc2)cc1 | inactive | inactive | inactive | inactive | inactive | inactive | 34.7 µM (active) | inactive | – | –
NC(=O)N[C@@H](CCC(=O)O)C(=O)O | inactive | inactive | inactive | inactive | inactive | inactive | inactive | inactive | – | –
CC(N)C12CC3CC(CC(C3)C1)C2 (stereo not drawn) | inactive | inactive | inactive | inactive | inactive | inactive | inactive | inactive | – | –
CCCCS(=O)(=O)N[C@@H](Cc1ccc(OCCCCC2CCNCC2)cc1)C(=O)O | inactive | inactive | inactive | inactive | – | inactive | inactive | inactive | – | –
CCCCc1ccc2c(n1)[C@@H](c1ccc(OC)cc1C[C@H](C)C(=O)O)[C@H](C(=O)O)[C@H]2c1ccc2c(c1)OCO2 | inactive | inactive | inactive | inactive | inactive | inactive | inactive | inactive | – | –

— PubChem BioAssay (Tox21)
